Compound activity: PubChem, National Center for Advancing Translational Sciences (NCATS)
A selection: hits, their analogues and other compounds. The true share with any hit is near 15%.
HCV inhibitor – inhibitors of hepatitis C virus infection; Huh7.5.1 HCVcc-Cre infection, luciferase reporter, 44 h; Potency, µM (doses to about 41.8 µM), inactives show top-dose activity change, negative = inhibition, usual class: inhibitors; 340,000 compounds, 3.4% hits; further: potency means the concentration at half of the fitted maximal effect; on the % scale 0 is the no-effect control and ±100 the full control effect
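Compounds are dispensed onto cells plated 4 h earlier at 1,000 per well, with HCVcc-Cre virus (about 0.5 moi) added next. Following 44 h of culture, luminescent signal is measured for 15 sec after 15 min with substrate at room temperature.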
SARS PLpro yeast – blocks SARS-CoV papain-like protease in a yeast assay. S. cerevisiae expressing SARS-CoV PLpro, growth rescue. Potency, µM (highest dose often 32.9 µM), for the others: at the top dose activity, positive = growth rescue, hits mostly activators. 330,000 compounds, 0.19% hits. AID 485353; calls by dose curve; further: potency means the concentration at half of the fitted maximal effect; 0% is about no effect; nearly all actives have a fitted effect of over 55% in size
Pf growth 96h – P. falciparum growth inhibition at 96 hours | P. falciparum luciferase reporter growth, 96 h | Potency, µM (series often up to 28.7 µM), for the others: at the highest dose activity change, negative = inhibition, hits mostly inhibitors | 320,000 compounds, 6.9% hits | AID 504834; further: potency means the concentration at half of the fitted maximal effect; on the % scale 0 is the no-effect control and ±100 the full control effect
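Two parasite generations (96 h, 37 C, 5% CO2) of compound exposure in infected erythrocytes (0.05% parasitemia, 2% hematocrit). Luciferase-reporter P. falciparum; decreased luminescence indicates inhibited growth, aimed at apicoplast-acting delayed death.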
Pf growth 48h – P. falciparum growth inhibition at 48 hours (one generation); P. falciparum luciferase growth in erythrocytes, 48 h; Potency, µM (series often up to 28.7 µM), for the others: at the highest dose activity change, negative = inhibition, usual class: inhibitors; 310,000 compounds, 5.9% hits; further: potency means the concentration at half of the fitted maximal effect; on the % scale 0 is the no-effect control and ±100 the full control effect
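Growth was read as firefly luciferase luminescence after a 48 h, 37 C, 5% CO2 exposure of compounds to reporter-bearing P. falciparum cultures (0.1% parasitemia, 2% hematocrit final) in Albumax-supplemented RPMI 1640.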
Sm TGR block – inhibitors of Schistosoma mansoni thioredoxin glutathione reductase; purified TGR, DTNB reduction, TNB absorbance 405 nm; Potency, µM (top dose mostly 114 µM), for inactives: at the highest dose activity change, negative = inhibition, usual class: inhibitors; 360,000 compounds, 3% hits; AID 485364; further: potency means the concentration at half of the fitted maximal effect; on the % scale 0 is the no-effect control and ±100 the full control effect; nearly all actives have a fitted effect of over 60% in size
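First, TGR (20 nM dispensed) and NADPH were mixed with compound. Second, a 15 min room-temperature incubation followed. Third, further NADPH and then DTNB were added to start the reaction. Finally, TNB absorbance was monitored kinetically.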
HCMV inh – inhibitors of human cytomegalovirus; 410,000 compounds, 4.5% hits; activity change, negative = inhibition, % at 57.5 µM; HFF cells, HCMV-luciferase reporter, 72 h; active compounds read low; in the data active means activity change below about -60%; inconclusive means no clear call, values can overlap the other calls; inactive means above about -39%; further: on the % scale 0 is the no-effect control and ±100 the full control effect
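Luciferase read-out from HCMV-luciferase-infected HFFs (MOI 1 PFU/cell) 72 h post infection at 37C; compounds added after 16 h cell attachment; activity normalized between buffer-only basal and Salinomycin (10uM) inhibitor controls.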
Active calls of the source: *. Unless noted, the call rests on the fitted dose curve; in most records, active means well fitted curve in the direction sought with a large enough effect; inconclusive means small, poorly fitted or top-dose-only effect, or another doubt; inactive means no such curve, though single readings can be large; an effect the other way counts as inactive or inconclusive.

What do the screens show for `COc1ccc([N+](=O)[O-])cc1NC1CCCCC1`?
HCV inhibitor: 11.2µM*; SARS PLpro yeast: -25.4%; Pf growth 96h: 93.4%; Pf growth 48h: inconclusive; Sm TGR block: -10.4%; HCMV inh: -14.5

What do the screens show for `Cc1ccccc1C(=O)NC1CCN(Cc2nnnn2Cc2ccccc2)CC1`?
HCV inhibitor: -13.7%; SARS PLpro yeast: 1.7%; Pf growth 96h: -2.8%; Pf growth 48h: -13.8%; Sm TGR block: 2.7%; HCMV inh: 21.3

What do the screens show for `COc1cccc(CNCCSc2nnnn2C)c1OCc1ccccc1F`?
Sm TGR block: -4.6%; HCMV inh: -2.7

Results for O=C(CN1CCOCC1)NNC(=S)Nc1ccccc1 ?
HCV inhibitor: 11.0%; SARS PLpro yeast: -0.6%; Pf growth 96h: 13.1µM*; Pf growth 48h: -20.3%; Sm TGR block: 13.5%; HCMV inh: 2.5

How did COC(=O)Cn1cnc2c(Cl)nc(F)nc21 do in these assays?
HCV inhibitor: 5.62µM*; SARS PLpro yeast: 2.5%; HCMV inh: -12.6

How did CCOC(=O)[C@]12Cc3cc(C)ccc3[C@H]1N(CCC(=O)OC)C(=O)c1ccccc12 do in these assays?
HCMV inh: -109.7*

How did CC(=O)N1CCC2(CC1)CC(=O)c1cc(OCC(=O)NCc3ccco3)ccc1O2 do in these assays?
HCV inhibitor: 10.2%; SARS PLpro yeast: 5.3%; Pf growth 96h: 50.2%; Pf growth 48h: -1.8%; Sm TGR block: 25.1µM*; HCMV inh: 6.7

How did CN1CC(c2ccccn2)C2(SC(=S)N(Cc3ccccc3)C2=O)C12C(=O)Nc1ccccc12 (stereo unspecified) do in these assays?
SARS PLpro yeast: -14.4%; Pf growth 96h: inconclusive; Pf growth 48h: inconclusive; Sm TGR block: 13.7%; HCMV inh: -14.8

What do the screens show for `Clc1ccc(-n2ncc3c(N4CCCC4)ncnc32)cc1`?
HCV inhibitor: 41.9%; SARS PLpro yeast: -1.1%; Pf growth 96h: 234.8%; Pf growth 48h: 278.9%; Sm TGR block: -29.6%; HCMV inh: -66.1*

What do the screens show for `COC(=O)C(c1ccccc1)(c1cn(-c2ccccc2)c2ccccc12)C(Nc1ccccc1)c1ccccc1` (stereo unspecified)?
HCMV inh: -29.4

What do the screens show for `CCC(C)Sc1ccc([C@@H]2[C@@H]3C(=O)N(C)C(=O)[C@@H]3[C@]3(C(=O)OC)CCCCN23)cc1` (stereo partly specified)?
HCV inhibitor: -22.5%; SARS PLpro yeast: -4.9%; Pf growth 96h: inconclusive; Pf growth 48h: inconclusive; Sm TGR block: inconclusive; HCMV inh: -25.6

How did S=C(SCc1nc(-c2ccc(Cl)cc2)no1)N1CCSCC1 do in these assays?
HCMV inh: -17.4

How did COc1ccc2nc(N3CCN(C(=O)C4COc5ccccc5O4)CC3)sc2c1 (stereo unspecified) do in these assays?
HCV inhibitor: inconclusive; SARS PLpro yeast: 1.7%; Pf growth 96h: 35.5%; Pf growth 48h: 4.6%; Sm TGR block: 3.2%; HCMV inh: 28.3

What do the screens show for `CCN1CCN(c2ccc(S(=O)(=O)N3CCOCC3)cc2NC(=O)/C=C/c2ccc(C)cc2)CC1`?
HCV inhibitor: -21.1%; SARS PLpro yeast: -5.9%; Pf growth 96h: inconclusive; Pf growth 48h: -97.9%; Sm TGR block: -24.0%; HCMV inh: 3.4

What do the screens show for `COc1ccc(Nc2nccc3c2cc(-c2ccc(C(=O)N(C)C)cc2)n3C)c(OC)c1`?
HCMV inh: -14.7

What do the screens show for `CCN(CC(=O)Nc1ccccc1C(F)(F)F)C(=O)c1ccccc1OCc1ccc(F)cc1`?
HCV inhibitor: -27.4%; HCMV inh: -14.9

Results for CCOC(=O)C1CCCN(C(=O)c2cc3c(Cl)nc4ccccc4c3s2)C1 (stereo unspecified) ?
Sm TGR block: -3.0%; HCMV inh: -76.7*

Results for COc1ccc(S(=O)(=O)N2CCC(c3cc(-c4cccc5ccccc45)n[nH]3)CC2)cc1 ?
HCV inhibitor: inconclusive; SARS PLpro yeast: -1.4%; Pf growth 96h: inconclusive; Pf growth 48h: inconclusive; Sm TGR block: -1.9%; HCMV inh: 12.5

How did O=C(O)CCC1(CCC(=O)O)c2ccccc2-c2ccccc21 do in these assays?
HCV inhibitor: 17.8%; SARS PLpro yeast: 0.7%; Pf growth 96h: 6.57µM*; Pf growth 48h: -5.8%; Sm TGR block: -6.3%; HCMV inh: 42.1

How did Cc1cc(=O)n(CCO)c(O)c1C#N do in these assays?
HCV inhibitor: 8.7%; SARS PLpro yeast: 4.9%; Pf growth 96h: 10.8%; Pf growth 48h: 13.3%; Sm TGR block: -35.0%; HCMV inh: 57.1

How did COc1ccc(S(=O)(=O)N(C)c2ccc(C(=O)N3CCC(C(N)=O)CC3)cc2)cc1OC do in these assays?
HCV inhibitor: inconclusive; SARS PLpro yeast: 0.0%; Pf growth 96h: 1.8%; Pf growth 48h: -1.5%; Sm TGR block: -33.0%; HCMV inh: -100.4*

Results for CCC(=O)Nc1cc(NC(=O)CSc2ncc(-c3ccc(F)cc3)n2Cc2ccco2)ccc1C ?
HCV inhibitor: inconclusive; SARS PLpro yeast: -1.8%; Pf growth 96h: 22.0%; Pf growth 48h: 34.2%; Sm TGR block: 44.7µM*; HCMV inh: 86.4

How did CC(NC(N)=O)C(=O)Nc1ccc(Cl)c(S(=O)(=O)Nc2ccc(Br)cc2)c1 (stereo unspecified) do in these assays?
HCV inhibitor: 9.4%; SARS PLpro yeast: 0.6%; Pf growth 96h: -2.6%; Pf growth 48h: 5.9%; Sm TGR block: -5.7%; HCMV inh: 31.9

What do the screens show for `COc1ccc(S(=O)(=O)N2CCC(O)(c3ccc(Cl)cc3)CC2)cc1`?
HCV inhibitor: -23.2%; SARS PLpro yeast: -12.1%; Pf growth 96h: 23.5%; Pf growth 48h: -19.6%; Sm TGR block: 4.2%; HCMV inh: -16.8

What do the screens show for `CN(C)S(=O)(=O)c1cccc(CSCc2cccc(S(=O)(=O)N(C)C)c2)c1`?
HCV inhibitor: 2.24µM*; SARS PLpro yeast: 1.0%; Pf growth 96h: -6.8%; Pf growth 48h: -4.7%; Sm TGR block: -11.2%; HCMV inh: -92.0*

Results for COc1ccccc1NS(=O)(=O)c1ccc(C)c(C(=O)NCC2(N(C)C)CCCCC2)c1 ?
HCV inhibitor: -9.3%; SARS PLpro yeast: -4.0%; Pf growth 96h: inconclusive; Pf growth 48h: inconclusive; Sm TGR block: -3.2%; HCMV inh: -17.9

How did CCOC(=O)C1CCCN(C(=O)c2cn(CC)c(=O)c3cc(OC)c(OC)cc23)C1 (stereo unspecified) do in these assays?
HCV inhibitor: 3.4%; SARS PLpro yeast: -0.2%; Pf growth 96h: 1.04µM*; Pf growth 48h: -22.6%; Sm TGR block: 17.1%; HCMV inh: -8.9
